Source: PubChem BioAssay (several laboratories)
TROY signal inh – blocks TROY-dependent signaling in reporter cells; inhibition, % at 10 µM; actives 0.98% (n = 360,000); Q293 LMP1-TROYcd NF-kB luciferase reporter, 4 h;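 active = compounds whose plate-normalised and pattern-corrected inhibition of the luciferase reporter signal at the single screening dose is 50% or more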
EWS-Fli inh – inhibitors of EWS/Fli oncoprotein transcriptional activity | A673 NR0B1-luciferase reporter, viability-normalised | inhibition, % at 12.6 µM | actives 0.67% (n = 350,000) | AID 651661;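 active = mean inhibition of at least 50% after viability correction, with every replicate also passing that limit; inconclusive = mean reaches 50% but only one of two replicates passes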;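 note: firefly luciferase signal divided by Alamar Blue viability fluorescence both relative to DMSO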
LMP1 NFkB inh – inhibitors of Epstein-Barr LMP1-induced NF-kappaB reporter | LMP1-induced NF-kappaB luciferase reporter cells, luminescence | actives 0.69% (n = 350,000) | AID 504558 | inhibition, % at 12.5 µM; in the data active = inhibition above about 41%; inconclusive = no clear call, values can overlap the other calls
LGR2 inh – Drosophila LGR2 receptor signaling inhibition; actives 0.35% (n = 380,000); inhibition, % at 9.99 µM; AID 720647; HEK293 LGR2, CRE-luciferase, bursicon-stimulated, 4 h;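 active = drop in luminescence signal, shown as inhibition above about 50% in the replicate tests, limit read from the data, passing the limit was not always enough; inconclusive = probably only some replicates passing the limit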;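 note: agonist challenge used bursicon conditioned medium at about half maximal strength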
TWEAK Fn14 block – inhibitors of TWEAK-Fn14 interaction signaling; inhibition, % at 10 µM; actives 2% (n = 360,000); TWEAK-stimulated Fn14 reporter cells, luciferase luminescence, 8 h; in the data active = inhibition above about 50%
Large screens that a line does not name were inactive. Only some compounds are listed: those with a hit (about 2.5% of all), similar ones and a draw of the others.

Oc1cc(-c2ccncc2)cc2cccnc12	TWEAK Fn14 block 60
C[C@@H]1CN([C@H](C)CO)C(=O)c2cc(N(C)C)ccc2O[C@H]1CN(C)CC1CCCCC1	none (no result: TROY signal inh, EWS-Fli inh, LMP1 NFkB inh, TWEAK Fn14 block)
COc1ccccc1C(=O)N/N=C/c1ccc2c(c1)OCO2	none
Cc1ccc(Nc2nc(CSc3nnc(-c4ccncc4)n3C)cs2)cc1	TWEAK Fn14 block 53.0 (no result: EWS-Fli inh)
CCCCn1c(-c2ccncc2)nc2c1c(=O)[nH]c(=O)n2CC(C)C	TWEAK Fn14 block 76 (no result: TROY signal inh, EWS-Fli inh)
COc1ccc(/C=N/NS(=O)(=O)c2ccc(C)cc2)cc1OC(=O)c1ccc(C)cc1	TWEAK Fn14 block 55 (no result: EWS-Fli inh, LGR2 inh)
Cc1cc(-c2nnc(SCC(=O)Nc3ccccc3C(F)(F)F)o2)c(C)n1-c1ccccc1	TROY signal inh 70, TWEAK Fn14 block 92 (no result: EWS-Fli inh, LGR2 inh)
COc1cccc(NC(=S)NC(=O)/C=C/c2ccc(F)cc2)c1	none
CN(C)C(=O)N1CCN(S(=O)(=O)c2ccc3ccccc3c2)CC1	TWEAK Fn14 block 101
CCCN(C)C[C@H]1OCCCC[C@@H](C)Oc2ccc(NS(=O)(=O)c3ccccc3)cc2C(=O)N([C@H](C)CO)C[C@H]1C	none (no result: TROY signal inh, LMP1 NFkB inh, TWEAK Fn14 block)
CCN(CC)S(=O)(=O)c1ccc(-c2cn3cc(Cl)ccc3n2)cc1	none
O=C(Nc1cccc(O)c1)c1cc(-c2ccccc2Cl)on1	TROY signal inh 51, EWS-Fli inh inconclusive, TWEAK Fn14 block 77
COc1ccc(C(CNC(=O)Nc2ccccc2)N2CCN(C)CC2)cc1 (configuration not stated)	LMP1 NFkB inh 51.5
COc1ccc(-c2noc(-c3ccccc3-c3ccccc3)n2)cc1	none (no result: EWS-Fli inh, LGR2 inh)
CC(C)c1ccc(NC(=O)Nc2nc(C(N)c3ccccc3)cs2)cc1 (configuration not stated)	LGR2 inh 94 (no result: LMP1 NFkB inh)
C[C@@H]1CN([C@H](C)CO)C(=O)c2cc(NC(=O)Cc3ccccc3)ccc2O[C@H]1CN(C)Cc1ccc(Cl)c(Cl)c1	none (no result: TROY signal inh, LMP1 NFkB inh, TWEAK Fn14 block)
NC(=O)CC(NC(=O)c1ccc(Br)cc1)c1ccc(N2CCC(Cc3ccccc3)CC2)c([N+](=O)[O-])c1 (configuration not stated)	none
CC(=O)c1ccc(-c2nc3c4ccccc4ccn3c2C(C)=O)o1	LMP1 NFkB inh 77 (no result: EWS-Fli inh, LGR2 inh)
CCCN1CN(CCc2ccccc2)CNC1=S	TWEAK Fn14 block 103.7 (no result: EWS-Fli inh)
CCN1CCN(Cc2ccc(NC(=O)c3ccc(C)c(NC(=O)c4cncc(-c5cccs5)c4)c3)cc2C(F)(F)F)CC1	LMP1 NFkB inh 71 (no result: EWS-Fli inh, LGR2 inh)
COc1cc(/C=C2/CCC/C(=C\c3cc(O)c(OC)c(Cl)c3)C2=O)cc(Cl)c1O	TROY signal inh 58 (no result: EWS-Fli inh, LGR2 inh)
Cn1cnnc1SCC(=O)OCN1C(=O)c2ccccc2C1=O	none (no result: EWS-Fli inh)
COc1cc(C(=O)NN=C2c3ccccc3-c3ccccc32)cc(OC)c1OC	EWS-Fli inh 59 (no result: TROY signal inh, LMP1 NFkB inh, TWEAK Fn14 block)
CC(C)[C@H](N)C(=O)N[C@H]1CCC2C3CC=C4C[C@@H](O)CC[C@]4(C)C3CC[C@@]21C (some centres not stated)	EWS-Fli inh 53
CCOC(=O)N1CCN(S(=O)(=O)c2ccc(C(=O)Nc3nc4ccccc4s3)cc2)CC1	none
COc1cccc2sc(N(CCCN(C)C)C(=O)c3ccc(S(=O)(=O)N4CCc5ccccc5C4)cc3)nc12	none (no result: EWS-Fli inh, LMP1 NFkB inh)
CCCNC(=O)C[C@H]1CC[C@H]2[C@@H](COC[C@H](O)CN2C(=O)c2cc(Cl)cc(Cl)c2)O1	none (no result: TROY signal inh, LMP1 NFkB inh, TWEAK Fn14 block)
CCC(=O)Nc1ccc2c(c1)C(=O)N(C)C[C@@H](OC)[C@H](C)CN(C(=O)NC(C)C)[C@@H](C)CO2	none (no result: TROY signal inh, LMP1 NFkB inh, TWEAK Fn14 block)
COc1ccc(CN2CCC2(C)C(=O)Nc2cccc(NS(C)(=O)=O)c2)c2ccccc12 (configuration not stated)	none (no result: LMP1 NFkB inh)
COc1ccc(CCC(=O)N2CCN(S(=O)(=O)c3ccc4ccccc4c3)CC2)cc1	none (no result: EWS-Fli inh, LGR2 inh)
O=C1NC(=O)/C(=C/c2cccc([N+](=O)[O-])c2)N1	none
Cc1ccsc1/C=N/NC(=O)CSCc1ccc(Cl)cc1	none (no result: EWS-Fli inh)
COCCCNc1nnc(Cc2ccc(Cl)cc2)c(=O)[nH]1	EWS-Fli inh 58
Cc1cc(C)c2c(N)c(-c3nc4ccccc4[nH]3)sc2n1	none (no result: EWS-Fli inh, LGR2 inh)
COc1cc(NC(=O)Cc2cccs2)ccc1-n1cnnn1	TWEAK Fn14 block 91 (no result: TROY signal inh, EWS-Fli inh, LGR2 inh)
O=C1NC(=S)S/C1=C\c1cc2ccccc2nc1N1CCCCC1	TROY signal inh 59
O=C(COc1ccc(Cl)cc1Cl)Nc1ccccc1F	TWEAK Fn14 block 55
CN(C)c1ccc(C=NNC(=O)c2cccc3ccccc23)c(Cl)c1	LMP1 NFkB inh 74
COc1ccc(CCNC(=O)COC(=O)C23CC4CC(CC(C4)C2)C3)cc1	none
CCCNC(=O)c1cc(-c2ccc3c(c2)OCO3)on1	TWEAK Fn14 block 51
O=C(O)c1ccc(N=Nc2c(O)[nH]c3ccccc23)cc1	TWEAK Fn14 block 89.7
O=C(O)c1ccc(/C=C2\COc3ccccc3C2=O)cc1	TWEAK Fn14 block 78
C[C@H](CO)N1C[C@H](C)[C@@H](CN(C)C(=O)Nc2ccc3c(c2)OCO3)Oc2ccc(NS(=O)(=O)c3cccs3)cc2C1=O	none (no result: TROY signal inh, LMP1 NFkB inh, TWEAK Fn14 block)
CCOC(=O)N1CCN(CC(O)COc2ccc(-c3ccccc3)cc2)CC1 (configuration not stated)	none
Cc1cccc(OCC(=O)Nc2cc(NC(=O)COc3cccc(C)c3C)cc(C(=O)O)c2)c1C	none
Cc1cc(C)c(S(=O)(=O)/N=C2\C=C(NS(=O)(=O)c3ccccc3)C(=O)c3ccccc32)c(C)c1	none (no result: EWS-Fli inh)
Cc1cccn2c(=O)c3cc(C(=O)NCCc4ccccc4)c(=N)n(Cc4ccco4)c3nc12	TWEAK Fn14 block 101 (no result: EWS-Fli inh)
O=C1c2ccccc2CN1CCNC(=S)NC1CCCCC1	LMP1 NFkB inh 49.4
COc1ccc(C2NC(=O)NC3=C2CCc2ccccc23)cc1 (configuration not stated)	none (no result: EWS-Fli inh, LGR2 inh)
COc1ccc(-c2nc(-c3ccccc3OC)no2)cc1OC	none (no result: EWS-Fli inh, LGR2 inh)
COCC(=O)Nc1ccc2c(c1)C(=O)N(C)C[C@@H](OC)[C@@H](C)CN[C@@H](C)CO2	none (no result: TROY signal inh, LMP1 NFkB inh, TWEAK Fn14 block)
O=C(CSc1nnc(-c2ccc(Br)cc2)o1)Nc1cccc2ccccc12	none
Fc1ccc(-c2csc3ncnc(N4CCc5ccccc5C4)c23)cc1	none
COc1ccc(CNC(=O)C[C@@H]2C[C@@H]3c4cc(NS(C)(=O)=O)ccc4O[C@@H]3[C@H](CO)O2)cc1	none (no result: TROY signal inh, LMP1 NFkB inh, TWEAK Fn14 block)
COc1ccc(S(=O)(=O)N(C)C[C@@H]2Oc3c(NS(=O)(=O)c4ccc(C)cc4)cccc3C(=O)N([C@H](C)CO)C[C@@H]2C)cc1	none (no result: TROY signal inh, LMP1 NFkB inh, TWEAK Fn14 block)
COc1ccc2c3c(n(C)c2c1)[C@@H](CO)NCC31CN(C(=O)Nc2ccc(F)cc2F)C1	none (no result: TROY signal inh, LMP1 NFkB inh, TWEAK Fn14 block)
COc1cc(/C=N/NS(=O)(=O)c2ccc(C)cc2)ccc1OCc1ccc(C(=O)O)cc1	LMP1 NFkB inh 61 (no result: EWS-Fli inh)
CN1OC[C@@H]2CN[C@H](c3ccc(-c4cc5ccccc5o4)cc3)C[C@@H]21	TROY signal inh 90, LMP1 NFkB inh 80, TWEAK Fn14 block 106 (no result: EWS-Fli inh, LGR2 inh)
CO[C@H]1CN(C)C(=O)c2cc(NC(=O)c3ccccc3)ccc2OC[C@H](C)N(C(=O)C2CC2)C[C@@H]1C	none (no result: TROY signal inh, LMP1 NFkB inh, TWEAK Fn14 block)
